This passage reports growth results from PubChem BioAssay (NCI).

Experiment in all cases: NCI-60 one-dose screen, 48 h (100 = growth as untreated, 0 = no growth, -100 = all killed)
For one assay, the system named is NCI-H23 lung. As to conditions: 10 µM.
The next assay concerns HOP-92 NSCLC. As to conditions: 10 µM.
The next assay deals with NCI-H522 lung. As to conditions: 10 µM.
A further assay relates to MDA-MB-231 breast. To be noted: 10 µM.
A further assay has as its system RXF 393 renal. To be noted: 10 µM.
For another assay, the system named is LOX IMVI melanoma. To be noted: 10 µM.
The test system of the next assay is UO-31 renal. To be noted: 10 µM.
The test system of another assay is CCRF-CEM leukemia. As to conditions: 10 µM.
The next assay relates to OVCAR-5 ovarian. To be noted: 10 µM.
In another assay the test system is HS 578T breast. To be noted: 10 µM.
A further assay relates to T-47D breast. To be noted: 10 µM.
The subject of the next assay is SW-620 colon. To be noted: 10 µM.
A further assay deals with MCF7 breast. As to conditions: 10 µM.
The next assay relates to KM12 colon. As to conditions: 10 µM.
The test system of the next assay is MDA-MB-468 breast. To be noted: 10 µM unless noted.
For a further assay, the system named is COLO 205 colon. To be noted: 10 µM.
In the next assay the test system is K-562 leukemia. To be noted: 10 µM.
In a further assay the test system is MOLT-4 leukemia. To be noted: 10 µM.
In another assay the test system is SR leukemia. To be noted: 10 µM.
The next assay deals with NCI/ADR-RES ovarian. As to conditions: 10 µM.

Several values for one entry are separate records, joined by “and”; a condition that tells them apart may be missing. Equal entries are not always repeated. The panel holds about 83,000 compounds, 20% with a hit somewhere; the sample as a whole holds those more often.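 Cells were grown in 96-well plates and exposed to the test compound at a single concentration for 48 hours; results are reported as percent growth, with values below 10 considered active.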 A number with no mark means an inactive call. Activity calls are given as the source filed them.

`CC1=C(CCC=NNC(N)=O)C2=C(C)C3(CC3)[C@@](C)(O)C(=O)C2=C1`: the growth in the assay with NCI-H23 lung is -78.2% (active); with HOP-92 NSCLC, -11.3% (active); in the assay with NCI-H522 lung, -90.4% (active); in the assay on MDA-MB-231 breast it was -59.7% (active); in the assay on RXF 393 renal, -80.8% (active); in the assay with LOX IMVI melanoma it was -71.9% (active). The growth with UO-31 renal was -65.2% (active); in the assay on CCRF-CEM leukemia, 10.4%; with OVCAR-5 ovarian, -35.8% (active); in the assay with HS 578T breast, -24.5% (active); in the assay on T-47D breast, -38.1% (active); with SW-620 colon, -20.7% (active). For the same molecule, the growth with MCF7 breast is -74.8% (active); with KM12 colon, 1% (active); with MDA-MB-468 breast, -81.5% (active) and -65.8% (active).

As to `CC[C@]12C=CCN3CC[C@@]4(c5ccc(OC)cc5N(C)[C@H]4[C@@](O)(C(=O)OC)[C@@H]1OC(=O)CCCC[P+](c1ccc(OC)cc1)(c1ccc(OC)cc1)c1ccc(OC)cc1)[C@@H]32`, the growth in the assay with NCI-H23 lung is -90.7% (active); with HOP-92 NSCLC, -74.5% (active); with COLO 205 colon, -64.9% (active); with K-562 leukemia, 1.01% (active); in the assay with MDA-MB-231 breast, -97.4% (active); in the assay with RXF 393 renal, -90.4% (active). Besides, the growth with LOX IMVI melanoma is -96.4% (active); in the assay on UO-31 renal it was 15.5%; with CCRF-CEM leukemia it was -59.1% (active); in the assay with MOLT-4 leukemia, -26.2% (active); in the assay with SR leukemia, 23.2%; with OVCAR-5 ovarian, -98.6% (active). Further, the growth with HS 578T breast was -67.5% (active); in the assay with NCI/ADR-RES ovarian it was 84.3%; in the assay with SW-620 colon, -88.7% (active); in the assay on MCF7 breast, -82.6% (active); in the assay with KM12 colon, -68.8% (active); in the assay with MDA-MB-468 breast, -92.7% (active).

Take `CC(=O)Oc1ccccc1C(=O)NC([Se])=NC1CCCCC1`: the growth in the assay with NCI-H23 lung was -0.217% (active); with HOP-92 NSCLC, 32%; with COLO 205 colon, 28.9%; in the assay with K-562 leukemia, 61.8%; with RXF 393 renal it was -68.3% (active); in the assay with UO-31 renal, -87.7% (active). Also, the growth was 28.5% with CCRF-CEM leukemia; 29.4% with MOLT-4 leukemia; 41.4% in the assay on SR leukemia; -30.3% (active) in the assay with OVCAR-5 ovarian; -16.4% (active) with NCI/ADR-RES ovarian; 5.47% (active) in the assay with KM12 colon.

Regarding `O=C(/C=C/c1ccco1)c1nc2ccccc2n1Cc1ccc(Br)cc1`, the growth was 27.4% in the assay with NCI-H23 lung; 3.99% (active) with HOP-92 NSCLC; 7% (active) in the assay on K-562 leukemia; -1.81% (active) with RXF 393 renal; 34.4% in the assay on UO-31 renal; -6.79% (active) in the assay on CCRF-CEM leukemia. Moreover, the growth in the assay with MOLT-4 leukemia is 3.6% (active); in the assay with SR leukemia, 4.72% (active); with OVCAR-5 ovarian, 57%; in the assay on NCI/ADR-RES ovarian, 25.7%; in the assay with T-47D breast it was 4.25% (active); in the assay on KM12 colon, 20.7%. The growth in the assay on MDA-MB-468 breast is -14.5% (active).

Take `O=C(/C=C/c1ccccc1)c1nc2ccccc2n1Cc1ccc(Br)cc1`: the growth was -71.5% (active) with NCI-H23 lung; -54% (active) with HOP-92 NSCLC; -74.7% (active) in the assay with COLO 205 colon; -17.2% (active) in the assay on K-562 leukemia; -94.8% (active) in the assay on RXF 393 renal; -94.9% (active) in the assay on UO-31 renal. Further, the growth in the assay on CCRF-CEM leukemia is -7.81% (active); in the assay with MOLT-4 leukemia, -12% (active); in the assay on SR leukemia, -19.5% (active); in the assay on OVCAR-5 ovarian it was -62.3% (active); in the assay on NCI/ADR-RES ovarian, -37.4% (active); in the assay with T-47D breast, -31.3% (active). The growth in the assay on KM12 colon was -32.5% (active); in the assay on MDA-MB-468 breast it was -93.1% (active).

`COC(=O)CCn1c(-c2ccc(-n3cc(-c4ccc(O[C@H]5O[C@@H]6OC7(C)CC[C@H]8[C@H](C)CC[C@@H]([C@H]5C)[C@@]68OO7)cc4)nn3)cc2)nc2ccccc21`: the growth is 13.6% with NCI-H23 lung; 1.85% (active) in the assay with HOP-92 NSCLC; 21% with K-562 leukemia; 35% in the assay with MDA-MB-231 breast; 37.3% with RXF 393 renal; -54.5% (active) in the assay on LOX IMVI melanoma. The growth in the assay with UO-31 renal was 6.53% (active); in the assay on CCRF-CEM leukemia it was 28.1%; with MOLT-4 leukemia, 11%; in the assay with SR leukemia it was -11.8% (active); in the assay with OVCAR-5 ovarian, 36.6%; with HS 578T breast, 30.3%. Further, the growth in the assay with NCI/ADR-RES ovarian was 16.2%; with SW-620 colon, 23.9%; in the assay on MCF7 breast, 11.1%; in the assay on KM12 colon it was 18%; in the assay on MDA-MB-468 breast, 11.1%.

Take `CN(C)CCc1cn(C2CCC2)c2cccc(O)c12`: the growth was 83.6% with NCI-H522 lung; 1.37% (active) in the assay on K-562 leukemia; 76% in the assay with MDA-MB-231 breast; 53.2% in the assay with RXF 393 renal; 50.4% in the assay with LOX IMVI melanoma; 47.8% with UO-31 renal. The growth in the assay with CCRF-CEM leukemia was 56.6%; with MOLT-4 leukemia, 57.2%; with SR leukemia it was 52.8%; in the assay on OVCAR-5 ovarian it was 79.8%; in the assay with HS 578T breast it was 47.7%; in the assay on NCI/ADR-RES ovarian, 74.3%. The growth in the assay on SW-620 colon was 23%; with MCF7 breast, 22.4%; with KM12 colon it was 76.1%; in the assay on MDA-MB-468 breast it was 44.6%.

For the molecule `CC12OOC(C)(OO1)C2CCC(=O)OCCNc1ccnc2cc(Cl)ccc12` (stereo not given), the growth in the assay with NCI-H23 lung was 4.36% (active); in the assay on HOP-92 NSCLC it was -27.2% (active); in the assay with K-562 leukemia, 3.42% (active); with MDA-MB-231 breast it was 91.5%; in the assay with RXF 393 renal it was -15.7% (active); in the assay on LOX IMVI melanoma it was -92.1% (active). In addition, the growth was -97.2% (active) in the assay with UO-31 renal; 9.26% (active) in the assay on CCRF-CEM leukemia; 26.1% in the assay on MOLT-4 leukemia; -27% (active) in the assay on SR leukemia; 95.2% in the assay on HS 578T breast; 16.5% with T-47D breast. The growth is 7.3% (active) in the assay on SW-620 colon and 60.6% in the assay with KM12 colon.

`COC(=O)C[C@](O)(CCC(C)C)C(=O)O[C@H]1C(OC)=C[C@@]23CCCN2CCc2cc4c(cc2[C@@H]13)OCO4`: the growth with NCI-H23 lung is -54.3% (active); in the assay with NCI-H522 lung, -70% (active); in the assay with K-562 leukemia it was 4.01% (active); in the assay with MDA-MB-231 breast it was -30.3% (active); with RXF 393 renal, -30.5% (active); with LOX IMVI melanoma, -82.4% (active). In addition, the growth in the assay with UO-31 renal was -25.3% (active); in the assay with CCRF-CEM leukemia, -5.42% (active); in the assay on MOLT-4 leukemia, -5.07% (active); with SR leukemia, -26.7% (active); in the assay with OVCAR-5 ovarian, -20.4% (active); with HS 578T breast it was -25.8% (active). For the same molecule, the growth in the assay on SW-620 colon is -27.9% (active); in the assay on MCF7 breast, -17% (active); in the assay with KM12 colon it was -22.3% (active); in the assay on MDA-MB-468 breast, -39.7% (active).
